Wee1 degr inh = Wee1 degradation inhibitors, primary screen, cell-based, HeLa, Wee1K328M-luciferase, luminescence; 1.2% of 220,000 active; reporter increase, % at 5 µM; HeLa Luc-Wee1K328M stability; 100% = proteasome inhibitor MG132 effect;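 active = activation above the mean of all tested compounds plus 3 SD, set per screening run, cut at about 8.8% in these data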;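 also: cells exposed to compound for 20 h before luminescence read; 0% = DMSO alone and 100% = MG132 at 30 µM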
Target sequence (P30291 whole entry K328M): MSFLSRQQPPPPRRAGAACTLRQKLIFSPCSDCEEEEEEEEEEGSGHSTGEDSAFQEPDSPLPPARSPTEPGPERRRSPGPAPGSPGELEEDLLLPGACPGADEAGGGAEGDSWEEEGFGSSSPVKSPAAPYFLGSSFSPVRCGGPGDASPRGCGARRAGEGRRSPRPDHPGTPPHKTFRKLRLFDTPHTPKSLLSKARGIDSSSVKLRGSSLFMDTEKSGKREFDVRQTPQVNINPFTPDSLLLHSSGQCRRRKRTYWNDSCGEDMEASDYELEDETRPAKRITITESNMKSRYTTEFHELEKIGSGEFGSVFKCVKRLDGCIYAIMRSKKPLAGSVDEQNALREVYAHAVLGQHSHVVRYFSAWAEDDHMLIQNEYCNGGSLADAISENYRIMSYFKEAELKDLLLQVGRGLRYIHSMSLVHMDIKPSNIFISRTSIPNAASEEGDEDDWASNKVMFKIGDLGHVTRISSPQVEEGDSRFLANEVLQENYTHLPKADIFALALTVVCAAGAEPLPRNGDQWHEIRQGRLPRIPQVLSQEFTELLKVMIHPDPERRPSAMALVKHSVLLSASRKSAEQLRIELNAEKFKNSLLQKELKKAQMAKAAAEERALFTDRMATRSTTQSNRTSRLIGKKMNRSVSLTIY
PKD1 inh = inhibitors of human PKD1 kinase, biochemical, fluorescence polarization | Serine/threonine-protein kinase D1 (Homo sapiens), Q15139 | PKD1 kinase fluorescence polarization assay | inhibition, % (test concentration not listed) | 0.056% of 200,000 active | AID 797, 2007; in the data active = inhibition above about 50%
Arbovirus anti = antivirals against arbovirus infection, primary screen, cell-based, full library, 10K replicate subset; arbovirus infection cell-based antiviral screen; inhibition, % at 10 µM; 0.37% of 200,000 active; AID 1251, 2008; in the data active = inhibition above about 30%
Hsp70 act = Hsp70 transcriptional activators, primary screen, cell-based, HeLa, Hsp70 promoter luciferase, luminescence, 10 µM; HeLa Hsp70 promoter luciferase reporter; scaled: vehicle 0, proteasome-inhibitor control 100%; activation, % at 10 µM; 0.04% of 200,000 active; AID 1203, 2008;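 active = activation above the mean across all tested compounds plus 3 SD, cutoff set per campaign, cut at about 5.5% in these data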;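 also: 100% = MG132 at 30 µM as the positive control and 0% = DMSO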
Efa HMGR inh = inhibitors of E. faecalis class II HMGR, primary screen, biochemical, Enterococcus faecalis; 0.41% of 190,000 active; HMG-CoA reductase (Enterococcus faecalis, mvaE); inhibition, % at 10 µM; AID 1066, 2008; purified E. faecalis HMGR, NADPH absorbance 340 nm kinetic;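 active = inhibition above a set limit, the median over all tested compounds plus 3 SD, cut at about 9.5% in these data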;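 also: enzyme runs in reverse so mevalonate oxidation gives rising NADPH absorbance; 0% = complete reaction with DMSO and 100% = background rate lacking mevalonate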
Wee1 stab conf = Wee1 degradation inhibitors, confirmation, cell-based, HeLa, Wee1K328M-luciferase, luminescence, triplicate | shares compounds with Wee1 degr inh | 4% of 1,100 active | HeLa Luc-Wee1K328M degradation; vehicle 0%, proteasome-blocked wells 100% | activation, % at 5 µM; in the data active = activation above about 8.9%
Active calls of the source: *. Most compounds without a hit are left out; they make up all but 2% or so of the library.

O=C(O)c1ccc(Sc2nnnn2-c2ccccc2)c([N+](=O)[O-])c1 was read as Wee1 degr inh 5.0, PKD1 inh -9.2, Arbovirus anti 2.2, Hsp70 act 0.4 and Efa HMGR inh -6.0.
Screening Cc1ccc(O)c(-c2cc3ccccc3[nH]2)c1 returned Wee1 degr inh 10.9*, PKD1 inh -8.0, Arbovirus anti -2.3, Hsp70 act -0.2, Efa HMGR inh -0.8 and Wee1 stab conf -0.2.
Screening CC(=O)O/N=C/c1c(NCc2ccccc2)nc2c(C)cccn2c1=O returned Wee1 degr inh 12.3* and Wee1 stab conf 2.2.
Screening O=C(Nc1nc2c(s1)CCCC2)c1cc2n(n1)C(C(F)(F)F)CC(C1CC1)N2 (configuration not stated) returned Wee1 degr inh 15.4*, PKD1 inh -0.7, Arbovirus anti -18.1, Hsp70 act -0.2, Efa HMGR inh -6.3 and Wee1 stab conf 1.5.
For Cc1noc(C)c1COC(=O)c1ccc(N(C)C)cc1 the results were Wee1 degr inh 1.5, PKD1 inh -4.7, Arbovirus anti -9.6, Hsp70 act -0.1 and Efa HMGR inh -2.7.
`O=C(N/N=C/c1cccs1)/C(=C/c1ccccc1)NC(=O)c1ccccc1` gave Wee1 degr inh 11.9*, PKD1 inh -5.5, Arbovirus anti -8.4, Hsp70 act -0.3, Efa HMGR inh -5.7 and Wee1 stab conf -1.8.
For Cc1nn2cc(-c3ccc(Cl)cc3)nc2s1 the results were Wee1 degr inh 13.8*, PKD1 inh -12.0, Arbovirus anti 2.4, Hsp70 act 0.1, Efa HMGR inh -2.3 and Wee1 stab conf 0.1.
Screening Cn1c2ccccc2c2cnn(CC(=O)N3CCCCC3)c(=O)c21 returned Wee1 degr inh 2.3.
`Cn1c(NC(=O)Cc2cccc3ccccc23)cc(=O)n(C)c1=O` gave Wee1 degr inh 13.1*, PKD1 inh -7.7, Arbovirus anti 17.4, Hsp70 act -0.1, Efa HMGR inh 3.8 and Wee1 stab conf -2.0.
O=C(CN1N=C(c2ccccc2)CCC1=O)NCCN1CCc2ccccc2C1 was read as Wee1 degr inh 12.8*, PKD1 inh 0.3, Arbovirus anti -3.8, Hsp70 act -0.3, Efa HMGR inh -6.0 and Wee1 stab conf 0.9.
Cc1ccc(NS(=O)(=O)c2ccc(NS(=O)(=O)c3cccs3)cc2)cc1 was read as Wee1 degr inh 10.9*, PKD1 inh 5.2, Arbovirus anti 15.1, Hsp70 act -0.2, Efa HMGR inh -0.2 and Wee1 stab conf 0.3.
COc1ccc(C/C(C)=N/NC(=O)c2cccnc2)cc1 was read as Wee1 degr inh -1.6, PKD1 inh 9.3, Arbovirus anti 7.5, Hsp70 act 0.1 and Efa HMGR inh 4.6.
For CCOC(=O)C1CCN(S(=O)(=O)c2ccc(NC(C)=O)c(Cl)c2)CC1 the results were Wee1 degr inh 11.2* and Wee1 stab conf 1.0.
O=S1(=O)N=C(Nc2ccc(O)cc2)c2ccccc21 was read as Wee1 degr inh -0.7, PKD1 inh -8.3, Arbovirus anti 3.1, Hsp70 act -0.3 and Efa HMGR inh -5.2.
`CCNc1nc(NC(N)=S)nc(NC(C)(C)C)n1` gave Wee1 degr inh -3.2, PKD1 inh -7.0, Arbovirus anti 1.9, Hsp70 act 0.0 and Efa HMGR inh -3.4.
For Nc1cccc(C2=Nc3cccc4cccc(c34)N2)c1 the results were Wee1 degr inh 11.8*, PKD1 inh 6.1, Arbovirus anti -3.5, Hsp70 act -0.1, Efa HMGR inh 0.5 and Wee1 stab conf 0.5.
For NC(=O)C1=C[C@H](c2ccc(Br)cc2)C[C@H](OCc2ccc(CO)cc2)O1 the results were Wee1 degr inh 11.4*, PKD1 inh -3.1, Arbovirus anti 6.3, Hsp70 act 1.0, Efa HMGR inh -2.4 and Wee1 stab conf 0.2.
Screening CN(c1ccccc1)S(=O)(=O)c1cccc(NC(=O)COC(=O)C2CCCCC2)c1 returned Wee1 degr inh 1.7.
`CC(C)(CNC(=O)C1CCCC1)CNC(=O)C1CCCC1` gave Wee1 degr inh 11.5*, PKD1 inh -5.4, Arbovirus anti -3.2, Hsp70 act -0.2, Efa HMGR inh 0.6 and Wee1 stab conf 1.8.
For COc1ccc(-n2c(=O)c3c(C)c(C)sc3n(Cc3cccc(F)c3)c2=O)c(OC)c1 the results were Wee1 degr inh 4.4, PKD1 inh 1.6, Arbovirus anti -5.0, Hsp70 act -0.1 and Efa HMGR inh -0.9.
Cc1onc(-c2c(F)cccc2Cl)c1C(=O)Nc1cccc(S(=O)(=O)NCc2ccco2)c1 was read as Wee1 degr inh -1.7, PKD1 inh -7.5, Arbovirus anti -9.6, Hsp70 act 1.1 and Efa HMGR inh -0.3.
For Cn1c(CN2CCCC2)nc2cc(NC(=O)COc3ccc(Cl)cc3)ccc21 the results were Wee1 degr inh 0.3, PKD1 inh -2.8, Arbovirus anti -10.4, Hsp70 act -0.2 and Efa HMGR inh -12.4.
`O=C1CSCN1c1ccc(Cl)c(Cl)c1` gave Wee1 degr inh 0.0, PKD1 inh 3.0, Arbovirus anti 3.2, Hsp70 act -0.2 and Efa HMGR inh -4.7.
For C(=C\c1nnc2c3ccccc3ncn12)/c1ccccc1 the results were Wee1 degr inh 12.2*, PKD1 inh 0.8, Arbovirus anti -12.2, Hsp70 act 0.9, Efa HMGR inh 1.3 and Wee1 stab conf 8.2.
COc1cccc(CC2(CO)CCN(Cc3ccc(NC(C)=O)cc3)CC2)c1 was read as Wee1 degr inh 21.6*, PKD1 inh 3.3, Arbovirus anti -0.1, Hsp70 act -0.2, Efa HMGR inh -0.2 and Wee1 stab conf -1.9.
CCN(CC)C(=O)C(=O)c1cn(CCOc2ccccc2)c2ccccc12 was read as Wee1 degr inh -0.8, PKD1 inh -4.9, Arbovirus anti 0.3, Hsp70 act -0.2 and Efa HMGR inh -5.9.
For CC1(C)C(=O)NCCN1C(=O)CCCC(=O)O the results were Wee1 degr inh 12.2*, PKD1 inh -4.5, Arbovirus anti 0.6, Hsp70 act -0.2, Efa HMGR inh 0.1 and Wee1 stab conf 2.3.
Screening CCCCNC(=O)CCn1c(=O)c2ccccc2n(Cc2ccc(F)cc2)c1=O returned Wee1 degr inh -0.3, PKD1 inh 3.7, Arbovirus anti 4.1, Hsp70 act -0.4 and Efa HMGR inh -2.5.
`O=C(C1=C[C@H](C2CCCCC2)C[C@H](OCCCCO)O1)N1CCN(Cc2ccccc2)CC1` gave Wee1 degr inh -2.3, PKD1 inh 1.4, Arbovirus anti -12.2, Hsp70 act -0.4 and Efa HMGR inh 3.1.
